Several values for one entry are separate records, joined by “and”; a condition that tells them apart may be missing. Equal entries are not always repeated.

The nature of this assay: qHTS profiling of the MIPE4 collection as inhibitors of Plasmodium falciparum (3D7) proliferation (AID 743344).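 Further: scaled between DMSO vehicle wells and 0.29 µM artemisinin as full inhibition.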 The settings on record: P. falciparum 3D7 in erythrocytes, SYBR Green DNA fluorescence, 72 h; at 28.5 µM unless noted. Put shortly:
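Erythrocytes infected with P. falciparum (0.3% parasitemia, 2.5% hematocrit) incubated with compounds 72 h at 37 C, 5% CO2. Lysis with saponin/Triton buffer containing SYBR Green I, overnight at room temperature in the dark; DNA fluorescence (485/535 nm) normalised to 0.29 uM artemisinin and DMSO.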
For orientation: qHTS replaces the single test concentration by a dilution series.
The compound `CC(Oc1ccc(O)cc1)(P(=O)(O)O)P(=O)(O)O` yielded a parasite growth, % of DMSO control of 64.8%. The same measure for `CNC(=O)c1ccc(Nc2cc(Nc3ccccc3S(=O)(=O)C(C)C)c3cc[nH]c3n2)nc1`: 4.82%. Take `O=[N+]([O-])c1cn2c(n1)OC[C@@H](OCc1ccc(OC(F)(F)F)cc1)C2`: the parasite growth, % of DMSO control was 94.2% and 79.4%.

`O=C(c1ccc(F)cc1)N1CCC[C@H](c2nc(-c3ccc(F)cc3)no2)C1` came in with a parasite growth, % of DMSO control of 74.1%. The same measure for `CCN(CC)CCNC(=O)c1c(C)[nH]c(C=C2C(=O)Nc3ccc(F)cc32)c1C`: 4.82% [at 57.5 µM]. Next, `CCN(CC)Cc1ccc2cc(COC(=O)Nc3ccc(C(=O)NO)cc3)ccc2c1`: 4.38%; `Cc1cn([C@@H]2O[C@H](CO)[C@@H](O)[C@H]2F)c(=O)[nH]c1=O`: 100%. The same measure for `Cc1[nH]c(C=C2C(=O)Nc3ccccc32)c(C)c1CCC(=O)O`: 7.83%. The compound `N#CC(=C(O)c1ccc(Cl)cc1Cl)c1nc2cc(Cl)ccc2c(=O)[nH]1` yielded a parasite growth, % of DMSO control of 36.6%. The same measure for `CC(C)[C@H](CO)Nc1nc(Nc2cccc(Cl)c2)c2ncn(C(C)C)c2n1`: 8.7%; for `C=Cc1c(C)c2cc3nc(cc4[nH]c(cc5nc(cc1[nH]2)C(C)=C5CCC(=O)O)c(CCC(=O)OC)c4C)[C@@]1(C)C3=CC=C(C(=O)OC)[C@H]1C(=O)OC`: 3.3%; for `CCCCCCCCCCCC(CC1OC(=O)C1CCCCCC)OC(=O)C(CC(C)C)NC=O` (centres undefined): 7.26%. The same measure for `C[C@H](O)[C@@H]1C(=O)N2C(C(=O)O)=C(S[C@@H]3CN[C@H](CNS(N)(=O)=O)C3)[C@@H](C)[C@@H]12`: 107%; for `Cc1noc(-c2ccc(CSCCC(=O)O)cc2)c1NC(=O)OC(C)c1ccccc1Cl` (centres undefined): 41.1%.
